Reference: PubChem BioAssay AID720553 (National Center for Advancing Translational Sciences (NCATS), 2013)
Screen size: about 340,000 compounds; about 3,300 (0.97%) were called active. The sample holds actives, similar compounds and a random draw of the others, so the mix is not that of the screen.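 Rule for the calls: active = maximum activity change below -70%; inconclusive = maximum activity change from -70% to -50%; inactive = maximum activity change above -50%.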

System: Potassium voltage-gated channel subfamily H member 2, brain isoform KCNH2 3.1 (human)
Assay: qHTS for Inhibitors of KCHN2 3.1: Mutant qHTS
Conditions: U2OS KCNH2 3.1, thallium flux FluxOr; stronger effect = lower value
Procedure, shortened: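 Channel expression came from 3.1 mutant virus (1.77 x 10^8 /mL) applied to suspended U2OS cells for 4 h. Flux was tracked with FluxOr dye plus Red40 quencher, and kinetic rate constants normalized to controls.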
% is set by controls: 0 for no effect and ±100 for the full control effect.

Compound	activity change
Cc1cc(C)n(S(=O)(=O)c2cccc([N+](=O)[O-])c2)n1	8.67% (inactive)
C[C@@H]1CN([C@H](C)CO)C(=O)c2cc(-c3ccc(F)cc3)cnc2O[C@H]1CN(C)C(=O)c1ccc(F)cc1	-4.52% (inactive)
COCCCn1c(C(=O)NC2CCCCC2)cc2c(=O)n3cccc(C)c3nc21	5.72% (inactive)
COc1ccc(CCNC(=O)COC(=O)C2CCCCC2)cc1	8.75% (inactive)
CC(C)CC1C(=O)N(Cc2cn(CC3CCCCC3)nn2)CCS(=O)(=O)N1Cc1ccc(-c2ccc(Cl)cc2)cc1 (configuration not stated)	4.02% (inactive)
C[C@H]1Cn2cnc(C(=O)N[C@H](C)c3ccccc3)c2C(=O)N1	-8.17% (inactive)
C[C@@H]1CN([C@H](C)CO)C(=O)CCCn2nncc2CO[C@@H]1CN(C)C(=O)OCc1ccccc1	1.9% (inactive)
C[C@H](CO)N1C[C@H](C)[C@@H](CN(C)S(=O)(=O)c2ccc(Oc3ccccc3)cc2)OCc2cn(nn2)CCCC1=O	2.39% (inactive)
CCc1cc(-c2nnn(CCC3COCCO3)c2CC)ccc1-c1cn(Cc2ccc3ccccc3c2)nn1 (configuration not stated)	0.058% (inactive)
O=C(Nc1ccc(F)c([N+](=O)[O-])c1)C1CC(=O)N(Cc2ccccc2)C1 (configuration not stated)	-5.91% (inactive)
C#CCOCCOCCOCCNc1nc(N2CCN(C(=O)[C@H](Cc3ccc(O)cc3)n3cc(C(N)CC(C)C)nn3)CC2)nc(N2CCN(C(=O)[C@H](CCC(=O)O)n3cc(C(N)[C@H](C)CC)nn3)CC2)n1 (some centres not stated)	-84.4% (active)
O=C(Nc1ccc2c(c1)nc1n2CCCCC1)c1cc(S(=O)(=O)N2CCOCC2)ccc1Cl	-83.4% (active)
CC1CN(C(=S)Nc2cccc(F)c2)CC(C)O1 (configuration not stated)	6.1% (inactive)
COc1cc(NC(=O)c2ccccc2NS(=O)(=O)c2ccc(Cl)s2)cc(OC)c1	-9.39% (inactive)
N=c1n(CCc2ccccc2)c2ccccc2n1Cc1ccccc1F	-48.9% (inactive)
COc1cc(OC)cc(C(=O)Nc2ccc(-c3nc4ccccc4o3)c(O)c2)c1	-93.4% (active)
Cc1ccc(S(=O)(=O)NN=C2CC(C)(C)CC(=O)C2(C)C)cc1	-9.11% (inactive)
CC(C)Oc1ccc(CCc2nnc(SCC(=O)O)n2-c2ccccc2)cc1	-77.9% (active)
O=C(Nc1cccc(C(=O)O)c1)/C(=C\c1ccccc1)NC(=O)c1ccc(Br)o1	3.42% (inactive)
CCOC(=O)c1[nH]ncc1CN1CCCC(C(=O)c2ccc(OC)cc2C)C1 (configuration not stated)	-6.21% (inactive)
Cc1nc2nc[nH]n2c(=O)c1C/C=C/c1ccccc1	-5.87% (inactive)

Compound	activity change
C[C@H](CO)N1C[C@H](C)[C@@H](CN(C)S(=O)(=O)c2ccc(F)cc2)OCc2cnnn2CCCC1=O	-2.94% (inactive)
O=C1CC[C@@H](C(=O)N2CSC[C@@H]2C(=O)Nc2ccc(C(F)(F)F)cc2)N1	0.48% (inactive)
O=C(NCCCN1CCN(c2ccc(F)cc2)CC1)Nc1ccc([N+](=O)[O-])cc1	-86.7% (active)
Cc1ccccc1CN1CCN(C(=O)c2cccc(F)c2)CC1	-16.7% (inactive)
CCOc1cc(/C=N/NC(=O)CN2CCCCC2)ccc1O	1.68% (inactive)
O=C(Nc1ccccc1N1CCN(C(=O)c2ccccc2)CC1)c1ccco1	-10.9% (inactive)
COc1ccc(NC(=O)CCCC2CCCCC2)c(OC)c1	8.96% (inactive)
COc1cc(NC(=O)c2[nH]cnc2C(N)=O)cc(C(=O)Nc2cccc(C(F)(F)F)c2)c1	-24.6% (inactive)
CNc1nc(Nc2ccc(C)c(Cl)c2)nc(N)c1[N+](=O)[O-]	6.15% (inactive)
C[C@H]1CN(c2ccc(Br)cc2)C(=O)[C@@H]1CC(=O)Nc1ccc(Br)cc1	0.444% (inactive)
COCCN(C(=O)COC(=O)Cc1cccc(OC)c1)c1c(N)n(Cc2ccccc2)c(=O)[nH]c1=O	8.15% (inactive)
C[C@@H]1CN([C@@H](C)CO)C(=O)CCCn2nncc2CO[C@H]1CN(C)C(=O)Nc1ccc(C(F)(F)F)cc1	-12.6% (inactive)
C[C@H](O)[C@@H]1C(=O)N2CCc3c([nH]c4ccccc34)[C@@H]2C[C@@H]1N(C)C(=O)Nc1ccc(F)cc1	-6% (inactive)
Cc1cc(C)c2c(=O)n3c(nc2c1)C(CC(C)C)NC(=O)c1cc2ccccc2cc1-3 (configuration not stated)	-30.6% (inactive)
N=c1n(Cc2ccc(Cl)cc2)c2ccccc2n1CC(O)c1ccco1 (configuration not stated)	-89.6% (active)
CCOC(=O)N1CCN(Cc2nc(N)nc(Nc3ccc(C)cc3)n2)CC1	-78.5% (active)
O=C(NCCS(=O)(=O)N1CCN(c2ccccc2)CC1)c1cc(=O)c2ccccc2o1	5.39% (inactive)
O=C(COc1ccc2ccc(=O)oc2c1)NCC(O)c1ccccc1 (configuration not stated)	-87.9% (active)
C=CCOc1ccccc1CNn1c(C)n[nH]c1=S	3.24% (inactive)
CCN(CC)C(=O)C(C)N1c2cccc3cccc(c23)S1(=O)=O (configuration not stated)	-7.96% (inactive)
CC1(c2cccc(Br)c2)NC(=O)N(CC(=O)NCCC2=CCCCC2)C1=O (configuration not stated)	-2.93% (inactive)

Compound	activity change
Cc1cccc(C(=O)OCC(=O)Nc2sccc2C(N)=O)c1C	0.26% (inactive)
Cc1cccc(NC(=O)N(Cc2cc3cc(C)cc(C)c3[nH]c2=O)CC2COCCO2)c1 (configuration not stated)	-19.5% (inactive)
CCn1c(SCC(=O)N2CCCC2=O)nc2ccccc21	9.56% (inactive)
COC(=O)c1ccc(CN2CCN(CCCc3ccccc3)C(CCO)C2)cc1 (configuration not stated)	-48.5% (inactive)
C[C@@H]1CN([C@H](C)CO)C(=O)CCCn2nncc2CO[C@@H]1CN(C)S(=O)(=O)c1cccc(C#N)c1	-103% (active)
CC1=C(C(=O)OCC2CCCCC2)C(c2ccc(F)cc2)NC(=O)N1 (configuration not stated)	-100% (active)
Cc1cn([C@H]2C[C@H](O)[C@@H](CNC(=O)[C@H](N)Cc3cccnc3)O2)c(=O)[nH]c1=O	0.448% (inactive)
COc1cc(C=NC2CCCCC2)ccc1O	-7.89% (inactive)
Cc1ccc(-n2c(SCC(=O)Nc3ccc4c(c3)OCO4)nnc2-c2ccccn2)cc1	1.11% (inactive)
COc1ccc(NC(=O)C[C@H]2C(=O)N(CCc3ccccc3)C[C@@H]2C)cc1	5.84% (inactive)
CC(C)[C@H](NC(=O)c1ccccc1F)C(=O)Nc1cccc(S(=O)(=O)N2CCOCC2)c1	9.74% (inactive)
C#Cc1cc(N2CCN(C(=O)c3ccoc3)CC2)n2nc(-c3cccc(Cl)c3)cc2n1	2.49% (inactive)
Cc1sc2nc(CC(N)=O)[nH]c(=O)c2c1-c1ccccc1	4% (inactive)
Cc1ccccc1C(=O)Nc1cccc(-c2nnc(SCC(=O)O)n2C)c1	-82.3% (active)
CNC(=O)NC(=O)C(C)N1CCN(C/C=C/c2ccccc2)CC1 (configuration not stated)	-32.3% (inactive)
CCOC(=O)CC1C(=O)NCCN1C(=O)COc1ccc(Br)cc1C (configuration not stated)	3.78% (inactive)
CSc1nnc(CNC(=O)c2ccccc2)n1-c1ccc(F)cc1	-88.2% (active)
COc1cccc(NC(=O)N(C)C[C@@H]2Oc3ncc(Br)cc3C(=O)N([C@@H](C)CO)C[C@H]2C)c1	-4.03% (inactive)
CCCCC(=O)Nc1ccc(C(=O)Nc2cc(C(F)(F)F)ccc2Cl)cc1	-83.7% (active)
O=C(NC1CCN(Cc2ccccc2)CC1)c1cc(Br)c(Br)[nH]1	0.925% (inactive)
